From PubChem BioAssay AID1209 (Sanford-Burnham Center for Chemical Genomics, 2008) come the findings set out here.

Out of some 190,000 compounds screened, about 810 (0.43%) were called active. Rule as the data show it: active = inhibition above about 50%; inactive = the rest. The full list was thinned out, with actives kept by preference.

The target of the experiment is Mannose-6-phosphate isomerase (Homo sapiens) (UniProt P34949). Briefly: MPI enzyme activity inhibition – biochemical, fluorescence intensity, coupled assay, primary screen (AID 1209).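 Also: plate controls were DMSO vehicle for no effect and wells lacking substrate for full effect.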 The conditions noted are these: purified PMI enzyme, at 20 µM, active compounds read high.
Mannose-6-phosphate isomerase (Homo sapiens), sequence (P34949 whole entry, looked up): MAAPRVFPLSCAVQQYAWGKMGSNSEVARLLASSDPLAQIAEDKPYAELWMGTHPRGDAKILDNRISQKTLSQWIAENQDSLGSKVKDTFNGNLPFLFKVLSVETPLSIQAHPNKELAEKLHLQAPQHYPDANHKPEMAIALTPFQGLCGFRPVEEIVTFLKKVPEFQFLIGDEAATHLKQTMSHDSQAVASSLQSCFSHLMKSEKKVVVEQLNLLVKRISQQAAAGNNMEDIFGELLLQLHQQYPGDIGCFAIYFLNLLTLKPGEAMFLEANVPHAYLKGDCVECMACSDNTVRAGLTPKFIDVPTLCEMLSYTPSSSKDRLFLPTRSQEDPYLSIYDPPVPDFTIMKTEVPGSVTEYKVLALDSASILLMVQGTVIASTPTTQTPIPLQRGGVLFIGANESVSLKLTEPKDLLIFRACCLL
`CCOC(=O)c1ccc(NC(=O)CSCC(=O)OCC(=O)c2ccccc2)cc1`: the inhibition was 19.6% (inactive). As for `N#Cc1c(N2CCCC2)nc(N)c2c(N)nc(N3CCCC3)cc12`, the figure is 6.9% (inactive). For `O=S(=O)(c1ccc(Br)s1)N1CCC(Cc2ccccc2)CC1`, the inhibition is 1.1% (inactive). For `CCOCCCNC(=O)C(c1ccc(C)cc1)N(Cc1cccs1)C(=O)c1ccccn1` (stereo not drawn), the inhibition was 0.7% (inactive).

On to `OCCCc1ccc(O)c(O)c1`, for which the inhibition was 35.2% (inactive). Take `Nc1c(C(=O)N2CCOCC2)sc(=S)n1-c1ccccc1`: the inhibition is 53.3% (active). Turning to `Cc1cccc(NC(=O)C(=O)NCCc2c[nH]c3ccccc23)c1C`, the inhibition was 12.5% (inactive). `Cc1ccc2sc(C)[n+](CCCS(=O)(=O)[O-])c2c1`: the inhibition was -3% (inactive).

As for `O=S(=O)(NCCN1CCOCC1)c1cccs1`, the inhibition was 68.9% (active).

Turning to `Cc1nnsc1SCC(=O)O`, the inhibition is -12.4% (inactive).

`CC(C)C(=O)Nc1cccc(C(=O)N2CCCCC2C)c1` (stereo not drawn): the inhibition was 15.5% (inactive). As for `O=C(O)CSc1ncccn1`, the figure is -18.2% (inactive).

Take `C=C(C)C1Cc2c(C)nn(-c3ccccn3)c2C1` (stereo not drawn): the inhibition was -7.4% (inactive). Regarding `C[C@@H]1O[C@@H](OC[C@H]2O[C@@H](Oc3c(-c4ccc(O)c(O)c4)oc4cc(O)cc(O)c4c3=O)[C@H](O)[C@@H](O)[C@@H]2O)[C@H](O)[C@H](O)[C@H]1O`, the inhibition was 50.3% (active).

Consider `CN(c1ccccc1)S(=O)(=O)c1cccc(C(=O)NCCc2ccc(O)c(O)c2)c1`, for which the inhibition is 54.9% (active). With `O=C(O)c1cccc(N2C(=O)/C(=C/c3ccc(SCc4ccc(Cl)cc4)o3)SC2=S)c1`, the inhibition is 73.3% (active). On to `CC1=CC(C)(C)Nc2ccc(OC(=O)CN3C(=O)CCC3=O)cc21`, for which the inhibition was 22% (inactive).

On to `CC(C)NC(=S)Nc1cccc2cnccc12`, for which the inhibition is -4.7% (inactive). For `COc1cc(C)nc(N2CCC(C(N)=O)CC2)n1`, the inhibition is -2.7% (inactive). Take `Cc1cc(C)nc(N2CCCC(C(=O)Nc3nc4ccc(S(C)(=O)=O)cc4s3)C2)n1` (stereo not drawn): the inhibition is 51.4% (active).

Turning to `COc1ccc(OC)c(C2CC(=O)N3CN(c4cccc(Cl)c4C)CSC3=C2C#N)c1` (stereo not drawn), the inhibition was 46.9% (inactive). As for `Cc1ccc[n+](CC(=O)c2ccc(NC(=O)c3ccccc3)cc2)c1`, the figure is -10.6% (inactive).

As to `CCCCn1c(=S)[nH]c2ccc(N3CCOCC3)cc2c1=O`, the inhibition was -8.1% (inactive).

`COc1ccccc1-n1c(SCC(=O)NCc2ccc3c(c2)OCO3)nc2cc([N+](=O)[O-])ccc21`: the inhibition was 59.9% (active). As for `CCOc1ccc(S(=O)(=O)NCc2ccccc2)cc1C(N)=O`, the figure is 8.4% (inactive). As for `Cc1nc2[nH]c(=S)n(C)c(=O)c2nc1C`, the figure is -17.3% (inactive); as for `O=C(OC1CCOC1=O)c1cc(-c2ccccc2)nc2ccccc12` (stereo not drawn), 8.9% (inactive); as for `Cc1c(C(=O)N2CCCCC2)sc(N)c1C#N`, 8.9% (inactive). In the case of `CN(C)c1cc(N/N=C\c2ccccc2)nc(N(C)C)n1`, the inhibition was 59.2% (active). Turning to `O=[N+]([O-])c1ccccc1NC(=S)N/N=C/c1ccc(O)c(O)c1`, the inhibition is 54.1% (active). As to `CCc1ccc(NC(=O)c2ccccc2SC)cc1`, the inhibition was 7.2% (inactive). Regarding `CC(OC(=O)c1ccc2ncsc2c1)C(=O)NCc1ccccc1` (stereo not drawn), the inhibition was 15.5% (inactive). As for `Cc1ccc(NC(=O)c2sc(=S)n(-c3cc(C)ccc3F)c2N)cc1`, the figure is 1.4% (inactive); as for `O=C(CSCc1ccc(Cl)cc1)Nc1ccc(S(=O)(=O)N2CCOCC2)cc1`, 11.5% (inactive); as for `CCOc1cc(/C=C2\C(=O)N(Cc3ccco3)C(C)=C2C(=O)OC)ccc1O`, 27.7% (inactive). Consider `CCn1nc(CC(=O)Nc2nnc(CC(=O)N3CCCCC3)s2)c2ccccc2c1=O`, for which the inhibition was 4.6% (inactive). As for `O=C(OCc1cnc(Cl)s1)c1cccc(Cl)c1`, the figure is 10.3% (inactive); as for `COc1ccc(OC)c(C(=O)COC(=O)c2cc(C)oc2C)c1`, -24.4% (inactive). As for `c1ccc(-c2nnc3sc(CN4CCC5(CC4)OCCO5)cn23)cc1`, the figure is 10.9% (inactive); as for `O=S(=O)(c1cccs1)N1CCN(c2ccccn2)CC1`, 5.9% (inactive). As for `NC(=S)N/N=C/c1ccccc1[N+](=O)[O-]`, the figure is 24.6% (inactive); as for `CCC(CC(C)(C)O)C(=O)NNC(=S)Nc1ccccc1` (stereo not drawn), 3.1% (inactive).

Regarding `O=C(CCNc1cccc(F)c1)c1cccc([N+](=O)[O-])c1`, the inhibition was 37.8% (inactive).

`COC(=O)CCC(=O)COc1ccc(OC)cc1C#N`: the inhibition is 1.1% (inactive).

Take `Cn1c(-c2ccco2)n[nH]c1=S`: the inhibition is -5% (inactive). For `CCn1ncc(C2=NOC(C(=O)Nc3cccc(O)c3)C2)c1C` (stereo not drawn), the inhibition is -18.7% (inactive).

Take `O=C(CCN1CCCC1Cc1ccccc1)c1ccc2c(c1)OCCO2` (stereo not drawn): the inhibition is 50.8% (active). As for `Cc1ccc(NC(=O)CN(C)S(=O)(=O)c2cccc3cccnc23)cc1`, the figure is 11.9% (inactive); as for `NS(=O)(=O)c1ccc(N/N=C/c2ccccc2Br)cc1`, 2% (inactive); as for `COc1ccc(N=c2sc3ccccc3n2C)cc1`, 5.6% (inactive). As for `COc1ccc(CC(=O)N2CCN(C(=O)Cc3ccc(OC)cc3)CC2)cc1`, the figure is 7.3% (inactive); as for `O=c1oc2c(O)c(O)cc3c(=O)oc4c(O)c(O)cc1c4c23`, 67.5% (active); as for `Cc1ccc(NS(=O)(=O)c2cc(C(=O)Nc3cccc(N(C)S(C)(=O)=O)c3)ccc2C)c(C)c1`, 5.7% (inactive). On to `COc1cc2c(=O)c(-c3ccc(O)cc3)coc2cc1OC1OC(CO)C(O)C(O)C1O` (stereo not drawn), for which the inhibition was 3.2% (inactive). As for `CC1Cc2ccccc2N1C(=O)CSc1nnc(-c2ccc(S(=O)(=O)N3CCCC3)cc2)n1C` (stereo not drawn), the figure is 60.6% (active); as for `O=C1OC(Nc2ncccn2)c2ccccc21` (stereo not drawn), 4.9% (inactive); as for `CCOc1ccc(C(O)C(CN2CCOCC2)c2ccccc2)cc1` (stereo not drawn), -4.1% (inactive). `O=C(CC1SC(=O)N(Cc2cccc3ccccc23)C1=O)Nc1nccs1` (stereo not drawn): the inhibition is 9.8% (inactive).

On to `CCCCOc1ccc(-c2c(C(=O)Nc3ccccc3)c(C)[nH]c(=S)c2C#N)cc1`, for which the inhibition is 13.9% (inactive). Take `CC(C)(C)c1cc(=O)n(-c2ccccc2)[nH]1`: the inhibition is 64.7% (active). `COc1ccc(NC(=O)N2CCCC2C(=O)Nc2ccc(C)cc2)cc1` (stereo not drawn): the inhibition is 1.2% (inactive). Consider `CC(NC(=O)c1ccc(C(F)(F)F)cc1)C(c1ccccc1)N1CCOCC1` (stereo not drawn), for which the inhibition was -8.2% (inactive). As for `CCOC(=O)c1ccccc1N/C=C1\CCCCC1=O`, the figure is -4.9% (inactive).
